High-throughput results: PubChem BioAssay, National Center for Advancing Translational Sciences (NCATS)
HT1080 IDH1KD tx: kills HT-1080 cells with IDH1 knockdown; AID 686971; Potency, µM (titrated, usually from 46.1 µM), for inactives: at the highest dose activity, negative = toxicity, usual class: cytotoxic; HT-1080 IDH1 knockdown viability, ATP luminescence, 48 h; 360,000 compounds, 2% hits;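 also: potency is read from the fitted curve at half-maximal effect; 0% = DMSO wells and -100% = cell-free medium wells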
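Luminescent ATP read-out (CellTiter-Glo, 10 min at room temperature) after 48 h compound exposure at 37 °C gave viability of IDH1-knockdown HT-1080 cells. Activity was normalised to DMSO and cell-free wells, then fitted as concentration-response curves.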
DT40 TDP1 no CPT: qHTS for Inhibitors of human tyrosyl-DNA phosphodiesterase 1 (TDP1): qHTS in cells in absence of CPT; DT40 Tdp1-/- hTDP1 cells, no CPT, ATP luminescence, 48 h; Potency, µM (highest dose often 46.2 µM), for inactives: at the highest dose activity change, negative = growth inhibition, actives largely listed as inhibitors; 420,000 compounds, 15% hits; AID 686978, 2013; also: potency is read from the fitted curve at half-maximal effect; nearly all actives have a fitted effect of over 55% in size
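Camptothecin absent (DMSO only). Human TDP1-complemented DT40 knockout cells, 400 cells/well, 37 °C for minimum 48 hr; ATP measured via CellTiter-Glo, 30 min dark incubation, luminescence.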
HT1080NT lethal: kills 2HG-producing HT-1080-NT fibrosarcoma cells; HT-1080-NT fibrosarcoma viability, CellTiter-Glo ATP luminescence, 48 h; Potency, µM (highest dose often 46.1 µM), for inactives: at the highest dose activity, negative = less viability, most hits filed as cytotoxic; 360,000 compounds, 1.6% hits; AID 686970;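 also: NT is the 2HG producing partner of a matched IDH1 knockdown line; potency is read from the fitted curve at half-maximal effect; 0% = DMSO-treated cells and -100% = media-only wells without cells; nearly all actives have a fitted effect of over 55% in size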
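Viability by CellTiter-Glo luminescence after 48 h compound exposure at 37C of HT-1080-NT cells (750/well, RPMI, 5% FBS). % activity scaled between DMSO wells and medium-only wells, then curve-fitted and categorized by curve class.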
DT40 TDP1 CPT: growth inhibition of DT40 Tdp1-/-;hTDP1 cells with camptothecin (screen for TDP1 inhibitors); chicken DT40 Tdp1-/-;hTDP1 cells + 20 nM CPT, ATP luminescence, 48 h; 420,000 compounds, 12% hits; Potency, µM (series often up to 46.2 µM), for inactives: top-dose activity change, negative = growth inhibition, hits mostly inhibitors; also: potency is read from the fitted curve at half-maximal effect; nearly all actives have a fitted effect of over 55% in size
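Chicken DT40 Tdp1-/- cells stably complemented with human TDP1 were seeded at 400 cells/well in medium containing 20 nM camptothecin, exposed to pin-transferred compounds, and grown at 37 °C for at least 48 hr. Viability was read as ATP luminescence.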
12-LOX inh: blocks human arachidonate 12S-lipoxygenase. P18054. purified 12hLO, xylenol orange hydroperoxide absorbance. Potency, µM (doses to about 108 µM), inactives show at the top dose activity change, negative = inhibition, hits mostly inhibitors. 580,000 compounds, 1.1% hits. AID 1671190; also: potency is read from the fitted curve at half-maximal effect
Target sequence (P18054 whole entry, looked up): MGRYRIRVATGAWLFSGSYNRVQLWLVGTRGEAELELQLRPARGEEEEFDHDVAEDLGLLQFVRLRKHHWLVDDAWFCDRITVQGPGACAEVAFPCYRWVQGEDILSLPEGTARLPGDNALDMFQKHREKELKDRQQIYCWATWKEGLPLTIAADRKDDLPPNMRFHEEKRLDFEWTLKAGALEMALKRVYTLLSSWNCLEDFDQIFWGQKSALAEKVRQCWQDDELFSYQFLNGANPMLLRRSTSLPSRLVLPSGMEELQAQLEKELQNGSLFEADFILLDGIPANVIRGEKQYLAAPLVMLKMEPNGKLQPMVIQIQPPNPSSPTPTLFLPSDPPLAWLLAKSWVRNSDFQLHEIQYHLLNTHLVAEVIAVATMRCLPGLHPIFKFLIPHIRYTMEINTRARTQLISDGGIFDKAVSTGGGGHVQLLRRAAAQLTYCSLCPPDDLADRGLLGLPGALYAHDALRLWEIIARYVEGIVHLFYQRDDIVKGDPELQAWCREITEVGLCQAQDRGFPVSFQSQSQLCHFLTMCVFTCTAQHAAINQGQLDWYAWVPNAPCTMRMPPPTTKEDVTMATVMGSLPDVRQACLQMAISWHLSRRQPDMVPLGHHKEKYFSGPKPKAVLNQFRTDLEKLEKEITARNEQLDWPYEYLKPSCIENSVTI
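Purified human 12hLO (150 nM final) in 25 mM Hepes, 0.01% Triton X-100, pH 7.0 was preincubated 15 min at room temperature with compound. Then 40 uM arachidonic acid was added, 30 min. Hydroperoxide was read by Fe-XO absorbance ratio 573/405 nm.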
IL1B secr inh: inhibitors of inflammasome signaling (IL-1 beta secretion); activity change, % at 57.5 µM; 360,000 compounds, 4.7% hits; THP-1 LPS/ATP IL-1B secretion, AlphaLISA, 16 h; hits give low values; in the data active = activity change below about -50%; inconclusive = mostly about -30% to -49%
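Secreted IL-1B measured by AlphaLISA bead assay after 16 h compound exposure of THP-1 cells; compounds (final up to 57.5 uM) added 1 h before LPS (250 ng/mL) and ATP (1.25 mM) stimulation; lower signal means less secretion.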
Starred values were filed as active, the others as inactive; i = inactive; ? = inconclusive; · = not tested or not shown; [ ] = dose if it differs, or a comment. The sample as a whole holds a higher share of hits than the screen did. Unless noted, calls follow the shape of the dose curve; as a rule, active = well fitted curve in the direction sought with a large enough effect; inconclusive = small, poorly fitted or top-dose-only effect, or another doubt; inactive = no such curve, though single readings can be large; an effect the other way counts as inactive or inconclusive. Unless noted, % is scaled to controls: 0 for no effect and ±100 for the full control effect.

SMILES	HT1080 IDH1KD tx	DT40 TDP1 no CPT	HT1080NT lethal	DT40 TDP1 CPT	12-LOX inh	IL1B secr inh
O=C(N1CCCCC1)C12CC3CC(C1)CC(C(=O)N1CCCCC1)(C3)C2	2.3%[9.24 µM]	23.1µM*	9.8%	?	-2.4%	3.4
O=C(c1ccc(CS(=O)c2cccc(Cl)c2)o1)N1CCOCC1 (stereo not drawn)	1.6%	17.4%	0.4%	-11.4%	-24.0%	8.6
Cc1cn(-c2cc(C(=O)Nc3ccc(C)c(NC(=O)C(=O)c4c[nH]c5ccccc45)c3)cc(C(F)(F)F)c2)cn1	?	7.31µM*	?	8.2µM*	3.2%	2.5
c1ccc(Nc2cc3c(cn2)NCCN(Cc2ccc4[nH]ccc4c2)C3)cc1	·	·	·	·	3.9%[176 µM]	·
Cc1cc(Br)cn2c(Cc3ccccc3)c(-c3ccc(C#N)cc3)nc12	-22.3%	?	-28.4%	18.4µM*	?	-2.9
O=C(Cc1ccccc1)NCC(=O)OCC(=O)c1ccc([N+](=O)[O-])cc1	23.2%	?	1.2%	?	?	-72.1*
O=C(c1cc(Br)c(Br)s1)N1CCN(c2ccccn2)CC1	-17.4%	?	-5.2%	?	-7.5%	0.0
CC(C)(C)Sc1ccc2nc3c(n2c1)CCCC3	-14.3%	5.8µM*	-13.1%	20.6µM*	-0.6%	-16.4
O=C(Cn1nnc(-c2ccccc2)n1)N/N=C/c1cc([N+](=O)[O-])ccc1O	2.7%	4.11µM*	-1.3%	5.8µM*	-18.5%	41.5
CCN1CCCc2cc(CN(CCN3CCOCC3)C(=S)Nc3ccc(OC)c(OC)c3)ccc21	8.9%	18.6%	-0.1%	-2.6%	29.7%	25.6
CN(Cc1ccccc1)c1nc(N)c([N+](=O)[O-])c(NCc2ccccc2)n1	?	?	?	?	-15.3%	-51.1*
COc1cc(OC)cc(-c2c(C#Cc3ccsc3)c3cc(-c4cccc5[nH]cc(C=O)c45)ccc3n2C)c1	-8.5%	?	-4.0%	?	?	-19.8
COc1cc(/C=N\n2nnnc2N)ccc1OCc1ccc(F)cc1	-25.2%	-20.3%	-21.7%	-8.3%	153.3%	-21.2
COc1cc(O)c(C(CCN2CCCCC2)c2ccc(N(C)C)cc2)c(OC)c1 (stereo not drawn)	-2.3%	6.51µM*	-3.4%	16.4µM*	-3.7%	?
CCOc1ccc(CCNC(=O)c2cc3n(n2)CCCN(Cc2ccc(C)cc2)C3=O)cc1OCC	·	14.6µM*	·	9.2µM*	-25.4%	·
O=C(O)COc1ccccc1/C=N/NC(=O)CSc1nnc(SCc2ccc(Cl)cc2)s1	-1.2%	-13.9%	-14.2%	-22.8%	-25.3%	13.4
CC(Cc1cccs1)NC(=S)Nc1ccc(Cl)c(Cl)c1 (stereo not drawn)	-25.3%	?	?	20.6µM*	31.6µM*	-95.3*
COc1ccc2cc(C(=O)C3CCCN(C(=O)CCc4cnn(C)c4)C3)ccc2c1 (stereo not drawn)	-8.3%	?	-1.6%	?	-14.3%	-56.5*
CC(=O)c1cc(-c2ccccc2)n(CC(=O)Nc2cccc(C)c2C)c1C	0.7%	-1.8%	-1.3%	6.5%	-14.1%	10.2
O=C(c1cccc(F)c1)N1CCC2(CCCN(c3ncccn3)C2)CC1	·	?	·	-8.6%	?	·
O=C(NCc1ccc(Cl)cc1)c1ccc2cncn2c1	·	·	·	·	30.4%[176 µM]	·
Cc1ccc(-c2nc3c(Cl)cc(C(F)(F)F)cn3c2Cc2ccccc2C(F)(F)F)cc1	4.6%	-23.1%	10.4%	1.2%	?	17.7
COc1ccccc1NC(=O)Nc1nnc(CC(=O)NCc2ccccc2)s1	·	·	·	·	-2.8%	·
COc1ccc(C)cc1NC(=O)CCc1c(C)nn(-c2ccc(N3CCCCC3)nn2)c1C	-4.5%	25.9µM*	-18.1%	?	15.0%	?
COc1cc(CCC(=O)N2CCN(c3cccc(C)c3C)CC2)cc(OC)c1OC	-6.0%	10.3µM*	-17.5%	11.6µM*	?	4.7
SMILES	HT1080 IDH1KD tx	DT40 TDP1 no CPT	HT1080NT lethal	DT40 TDP1 CPT	12-LOX inh	IL1B secr inh
Cc1ccc(NNC(=O)c2c(C)noc2C)cc1Cl	?	-22.4%	-13.5%	-1.0%	?	12.4
Cc1[nH]c(=S)c(C#N)c(C)c1C(=O)Nc1ccccc1	-5.7%	-9.4%	-6.9%	-14.8%	25.1µM*	21.9
CN1CCN(CC(=O)Nc2ccc(Cl)cc2Cl)CC1	-1.3%	-1.4%	-6.6%	-12.7%	1.8%	-7.6
CCN(CC)C(=O)CSc1nnc(-c2cc(-c3ccc(Cl)cc3)nc3ccccc23)o1	1.7%	?	18.2%	-67.7%	-17.5%	3.3
Cc1cccc(C(=O)N2CCC3(CC2)CC(c2ccccc2)C(=O)N3C)c1C (stereo not drawn)	·	·	·	·	14.8%	·
COc1ccc(-c2nc3ccc(C)cn3c2CC(C)(C)C)cc1OC	?	20.6µM*	-14.7%	18.4µM*	-29.9%	-12.2
Cc1ccc(C(=O)c2cn[nH]c2-c2cc(Cl)ccc2O)cc1	?	?	?	?	?	24.9
COc1ccccc1-c1nc(C#N)c(N(C)Cc2ccccc2)o1	·	·	·	·	-7.9%	·
O=C(N1CC(Oc2ccc(-c3nc(-c4ccccc4)no3)cc2)C1)C1(c2ccccc2)CC1	·	·	·	·	24.8%	·
COc1cc(NC(=O)c2cc3ccccc3cc2OC)ccc1NC(=O)c1cccs1	-15.9%	13µM*	-29.8%	23.1µM*	·	-69.3*
Cn1c(SCc2nc3ccccc3c(=O)[nH]2)nnc1-c1cccnc1	·	·	·	·	-0.8%	·
O=C(NCc1ccco1)c1ccc(C(=O)NCc2ccco2)s1	19.6%	25.9µM*	13.0%	?	0.0%	-16.6
N#Cc1ccc(NC(=S)Nc2ccccc2)cc1	12.0%	14.6µM*	-9.1%	?	-4.9%	i
